Assay outcomes deposited in PubChem by National Center for Advancing Translational Sciences (NCATS).
An excerpt weighted towards active compounds, which were near 4.6% of everything screened.
TRHR ag: activates the human TRH receptor | P34981 | TRHR cells, calcium flux fluo-8, FDSS agonist mode | 360,000 tested, 0.18% active | activation, % at 2 µM
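In this calcium-flux screen, cells bearing human TRHR are dye-loaded with fluo-8, baselined for 10 cycles, then exposed to library compounds; positive kinetic calcium responses during the agonist phase mark hits, with TRH as control.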
TRHR PAM: allosteric enhancers of human TRH receptor. P34981. TRHR cells, fluo-8 calcium fluorescence, EC20 TRH enhancement. enhancement, % at 2 µM. 360,000 tested, 0.66% active. AID 493056; in the data active = enhancement above about 30%
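Enhancer read-out: after compound pinning and an initial kinetic agonist-mode read, an EC20 of TRH (10 nM final) was injected and fluo-8 calcium signal (Ex 480/Em 530) followed at 1 s/cycle for 100 cycles in TRHR-expressing cells.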
D1 antag: antagonists of human D1 dopamine receptor; HEK293 TREx D1 cells, calcium flux, dopamine EC80; stronger effect = lower value; activity change, negative = inhibition, % at 10 µM; P21728; AID 504652; 360,000 tested, 3.2% active; in the data active = activity change below about -30%
Target sequence (P21728 whole entry, looked up): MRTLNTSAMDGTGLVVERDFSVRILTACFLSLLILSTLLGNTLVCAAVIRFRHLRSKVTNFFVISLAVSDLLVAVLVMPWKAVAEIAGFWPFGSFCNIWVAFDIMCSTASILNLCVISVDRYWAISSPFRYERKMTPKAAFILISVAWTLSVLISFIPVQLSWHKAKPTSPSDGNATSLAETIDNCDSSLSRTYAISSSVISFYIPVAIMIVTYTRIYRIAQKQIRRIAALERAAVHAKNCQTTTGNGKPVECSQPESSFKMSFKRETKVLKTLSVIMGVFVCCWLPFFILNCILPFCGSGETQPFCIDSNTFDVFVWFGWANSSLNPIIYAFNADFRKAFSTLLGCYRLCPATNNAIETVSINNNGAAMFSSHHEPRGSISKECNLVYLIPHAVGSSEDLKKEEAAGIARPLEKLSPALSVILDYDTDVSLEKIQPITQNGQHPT
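Using tetracycline-induced force-coupled D1 Hek293 cells and a calcium dye, signals were followed for 180 s after compound, then for 180 s after EC80 dopamine, to detect inhibitors.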
D1 ag: activates the human D1 dopamine receptor; AID 504660; P21728; 360,000 tested, 1% active; HEK293 T-REx D1 cells, calcium flux, agonist mode; activation, % at 2 µM
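Agonism was scored from calcium flux recorded over 180 s (1 read/s) after pintool compound addition, following a 10-cycle baseline. Cells were inducible force-coupled HEK293 TREx D1, plated overnight at 30 C and loaded with no-wash calcium dye.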
D1 potentiator: enhances dopamine response at the human D1 receptor. HEK293 TREx D1 cells, calcium flux, dopamine EC20 potentiation. AID 504651. potentiation, % at 10 µM. 360,000 tested, 0.036% active; in the data active = potentiation above about 30%
Large screens that a line does not name were inactive; ! = not active in a repeat. Rule as the data show it, unless noted: active = activation above about 30%; inactive = the rest.

Cc1c(-c2cccc(Cl)c2)nc2ccccc2c1C(=O)NC1CC1	none
CCOc1cccc(-c2c(C(=O)N/N=C/c3cccs3)nnn2-c2nonc2N)c1	D1 ag 30
CCOC(=O)c1c(NC(=O)c2cc(-c3cccc(OC)c3)on2)sc2c1CCCC2	none
COc1cc(F)ccc1CN1CCC(C(=O)Nc2ccc(Oc3ccccc3)nc2)CC1	D1 ag 47
COc1cccc(OC)c1CC1SC(=O)NC1=O (stereo unspecified)	none
Cc1nn(-c2ccccc2)c2sc(C(=O)NC3CCCCC3)cc12	D1 antag -51.6
CCCCN(C(=O)c1cccc(C)c1)c1c(N)n(CCC)c(=O)[nH]c1=O	TRHR PAM 41
COc1cc(-c2cc3n(C)c(C)c(CCC(=O)NC4CCC(C)CC4)c(=O)n3n2)cc(OC)c1OC (stereo unspecified)	none
CCOC(=O)C1(CCOc2ccccc2)CCN(Cc2ccc(OC)c(O)c2)CC1	D1 antag -71
CC(=O)Nc1cccc(NC(=O)Nc2cccc(F)c2)c1	none
Cc1ccc(-n2ncc(C(=O)NCCc3c[nH]c4ccccc34)c2C2CCN(C(=O)OC(C)(C)C)CC2)cc1C	none
CC(C)CN(C(=O)COC(=O)C12CC3CC(CC(O)(C3)C1)C2)C1CCS(=O)(=O)C1 (stereo unspecified)	none
COc1ccc(CCNC(=O)Cc2c(Cl)cccc2Cl)cc1	D1 antag -36
Cc1c(C(C)(C)C)s/c(=N/S(=O)(=O)c2ccccc2)n1C	D1 antag -35
COc1ccc(CCN2CCC(CNC(=O)c3cnn(-c4cccc(Cl)c4)c3C3CCN(C(=O)OC(C)(C)C)CC3)CC2)cc1	none
Nn1c(SCC(=O)Nc2ccc3c(c2)OCCO3)nnc1-c1cccnc1	D1 antag -37.4
CC(NCCC1(Cc2ccccc2Cl)CCOC(C)(C)C1)c1cccs1 (stereo unspecified)	D1 ag 46.7
COc1ccccc1N(CC(=O)NCCSc1ccccc1)S(=O)(=O)c1ccc(C)cc1	D1 ag 31
C[C@@H]1CN(C(=O)c2ccc(OC3CCN(S(=O)(=O)N(C)C)CC3)cc2)C[C@H](C)O1	D1 antag -30
CCN(CC)S(=O)(=O)c1ccc(-n2cnc3cc(C)c(C)cc32)nc1	none
COc1ccc(N2CCN(C(=O)NC3CCCCC3)CC2)cc1	none
COc1ccc(-n2nnc3c(SCc4ccccc4)ncnc32)cc1	none
COC(=O)c1cc(NC(=O)c2ccc(-c3ccccc3)cc2)ccc1Cl	none
C/C(=N\NC(=O)C(O)c1ccccc1)c1ccc(Cl)s1 (stereo unspecified)	none
Cc1cc(Cl)cc(C)c1OCCOCCNCc1ccccc1	D1 ag 31
CCN(CC)c1ccc2cc(-c3nnc(-c4ccccc4)o3)c(=O)oc2c1	TRHR ag 224, D1 ag 244
Cc1ccc(CNC(=O)CN(c2cccc(C)c2C)S(=O)(=O)c2ccccc2)cc1	none
CC(C)Cn1c(=O)c2c(nc3n2CC(C)CN3Cc2ccccc2)n(C)c1=O (stereo unspecified)	none
CN(/N=C/c1ccc(-c2ccc([N+](=O)[O-])cc2)o1)c1ccccc1	TRHR ag 37.3, D1 antag -66.8, D1 ag 234.0
CCOc1ccccc1NC(=O)C(=O)NCC1CCCN1CC (stereo unspecified)	none
COc1cccc(CNC(=O)CCc2c(C)c3ccc(O)c(C)c3oc2=O)c1	none
CCCNC(=O)c1c(NC(=O)c2ccccc2F)sc2c1CCCCC2	TRHR PAM 35
COc1cccc(NC(=O)c2oc3ccccc3c2NC(=O)c2ccc(OC(C)C)cc2)c1	D1 ag 50
O=C1CSC(c2ccccc2F)N1 (stereo unspecified)	none
CN(C)c1ccc(/C=C/c2ccc3ccccc3[n+]2C)cc1	none
COc1cc(C(C)=O)ccc1OCC(=O)OCC(=O)c1cc(C)n(CC2CCCO2)c1C (stereo unspecified)	none
CCOc1ccc(/C(C)=N/NC(=O)c2nnn(-c3nonc3N)c2-c2cccs2)cc1	D1 ag 115, D1 potentiator 41
CCC1CN(C(=O)NCc2ccc(F)cc2)c2ccccc2O1 (stereo unspecified)	D1 antag -56!
COc1cc2ccccc2cc1C(=O)N(CCN(C)C)c1nc2c(F)cc(F)cc2s1	D1 antag -36
CN(C)/N=C/c1ccc(Sc2ccccc2[N+](=O)[O-])o1	D1 antag -33.0
COC(=O)Cn1nc(-c2ccc(C)cc2)c2ccccc2c1=O	D1 antag -75
CCc1ccc(NS(=O)(=O)c2cc3[nH]c(=O)c(=O)[nH]c3cc2C)cc1	none
O=C(O)CCc1cc(I)c(Oc2ccc(O)c(I)c2)c(I)c1	D1 ag 85
COc1ccc(OC)c(CCNC(=O)Cn2nc(C)c3c(C)n(-c4ccc(C)cc4)nc3c2=O)c1	none
CC(=O)c1ccc(NC(=O)C(C)OC(=O)C2CCN(c3ccc(C(F)(F)F)cn3)CC2)cc1 (stereo unspecified)	D1 antag -30
COc1ccccc1NS(=O)(=O)c1cccc(NC(=O)CCNC(=O)c2ccccc2OC)c1	none
O=C(NCc1ccc(N2CCCC2=O)cc1)c1cc(COc2c(F)cccc2F)on1	D1 antag -32
CCOC(=O)c1sc(NC(=O)CN2C(=O)NC3(CC(C)CC(C)(C)C3)C2=O)cc1C (stereo unspecified)	none
CC1CCN(CC(=O)N2c3ccccc3CC2C)CC1 (stereo unspecified)	none
COc1ccc(-c2nc3ccccc3o2)cc1NC(=O)c1ccc(-c2ccc(C)c(Cl)c2)o1	none
CNC(=O)c1ccc(NC(=O)CN2c3cccc4cccc(c34)S2(=O)=O)cc1	none
COc1cc(/C(C)=N/NC(=O)c2nnn(-c3nonc3N)c2-c2cccs2)ccc1O	none
COC(=O)c1ccc(/C=N/OCC(=O)NCc2ccc(F)cc2)cc1	D1 antag -51
Cc1nc2ccc(NC(=O)c3ccc(Cl)c([N+](=O)[O-])c3)cc2s1	none
COc1cccc(C(C2=C(O)CC(C)(C)CC2=O)C2C(=O)CC(C)(C)CC2=O)c1 (stereo unspecified)	TRHR PAM 34
CCc1ccc(C)c(OC(=O)c2cncc(Br)c2)c1	none
O=C(OCC(=O)N1CCOCC1)c1ccccc1O	none
O=C(N/N=C/c1ccccn1)c1ccc2nc[nH]c2c1	none
COc1ccc(OC)c(C(=O)NC(CC(N)=O)c2ccc(NCc3ccc(F)c(F)c3)c([N+](=O)[O-])c2)c1 (stereo unspecified)	TRHR PAM 35.7
CCCCc1ccc(S(=O)(=O)N2CCN(C(=O)c3ccco3)CC2)cc1	D1 antag -31.4
COc1ccc(C(CCNCc2ccc(OC)c(OC)c2)c2ccc(F)cc2)cc1 (stereo unspecified)	none
CCC(C)[C@H](NC(=O)Nc1cccc(Cl)c1)C(=O)O (stereo partly specified)	D1 ag 31
COC(=O)C1=C(C)N(Cc2ccc(OC)cc2)C(=O)/C1=C\c1ccco1	D1 antag -34.3
Cc1ccc(SCc2cc(-c3ccc(Cl)cc3)no2)cc1	D1 ag 36
Cc1ccc(S(=O)(=O)NC(=O)c2ccc(-c3ccc(-c4ccccc4)cc3)o2)c(C)c1	none
O=C(COC(=O)CNC(=O)c1cccc([N+](=O)[O-])c1)Nc1ccccc1OC(F)F	TRHR PAM 34
O=C(C/C=N\OCc1ccc([N+](=O)[O-])cc1)Nc1ccc(Cl)cc1	D1 antag -30
Cc1sc2ncn(CC(=O)NCC3COc4ccccc4O3)c(=O)c2c1S(=O)(=O)N1CCCCC1 (stereo unspecified)	D1 antag -37
